# Reference: PubChem BioAssay (NCATS)
# Inconclusive results are not listed. A call without a number means that no potency is given here. The source made the active and inactive calls. The call rests on the fitted dose curve; in most records, active means well fitted curve in the direction sought with a large enough effect; inconclusive means small, poorly fitted or top-dose-only effect, or another doubt; inactive means no such curve, though single readings can be large; an effect the other way counts as inactive or inconclusive.
# Experiments:
# [1] = qHTS of pediatric cancer cell lines to identify multiple opportunities for drug repurposing: Primary screen for NB-EBc1 cells (AID 1347095); conditions: NB-EBc1 neuroblastoma viability, CellTiter-Glo luminescence, 48 h; series mostly up to 46 µM; further: potency means the concentration at half of the fitted maximal effect
# Method in brief: (§1)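 Viability was measured as metabolically active cells after 48 hours of treatment, read by CellTiter-Glo luminescence. Compounds were tested at multiple final concentrations, giving concentration-response curves.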
# [2] = qHTS of pediatric cancer cell lines to identify multiple opportunities for drug repurposing: Primary screen for U-2 OS cells (AID 1347096); conditions: U-2 OS viability, CellTiter-Glo luminescence, 48 h; series mostly up to 46 µM; further: nearly all actives have a fitted effect of over 50% in size
# Method in brief: (§2)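 Cells (500-1,000/well) rested 5 h, then received compounds for 48 h; metabolically active cells were measured by CellTiter-Glo luminescence. Final concentrations spanned up to 46 µM (MIPE, 11-point) or 0.59 nM-46 µM (NPC, 8-point) in primary screens, 11-point in follow-ups.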
# [3] = qHTS of pediatric cancer cell lines to identify multiple opportunities for drug repurposing: Primary screen for SK-N-SH cells (AID 1347098); conditions: SK-N-SH viability, CellTiter-Glo luminescence, 48 h; series mostly up to 57 µM; further: nearly all actives have a fitted effect of over 65% in size; further: potency means the concentration at half of the fitted maximal effect
# Method in brief: as §2
# [4] = qHTS of pediatric cancer cell lines to identify multiple opportunities for drug repurposing: Primary screen for NB1643 cells (AID 1347099); conditions: NB1643 neuroblastoma viability, CellTiter-Glo luminescence, 48 h; series mostly up to 46 µM; further: nearly all actives have a fitted effect of over 50% in size; further: potency means the concentration at half of the fitted maximal effect
# Method in brief: as §1
# [5] = qHTS of pediatric cancer cell lines to identify multiple opportunities for drug repurposing: Primary screen for LAN-5 cells (AID 1347100); conditions: LAN-5 neuroblastoma viability, CellTiter-Glo luminescence, 48 h; series mostly up to 46 µM; further: potency means the concentration at half of the fitted maximal effect
# Method in brief: as §2
# [6] = qHTS of pediatric cancer cell lines to identify multiple opportunities for drug repurposing: Primary screen for BT-12 cells (AID 1347101); conditions: BT-12 viability, CellTiter-Glo luminescence, 48 h; series mostly up to 57.3 µM; further: nearly all actives have a fitted effect of over 25% in size; further: potency means the concentration at half of the fitted maximal effect
# Method in brief: as §2
# [7] = qHTS of pediatric cancer cell lines to identify multiple opportunities for drug repurposing: Primary screen for Rh18 cells (AID 1347102); conditions: Rh18 rhabdomyosarcoma viability, CellTiter-Glo luminescence, 48 h; series mostly up to 46 µM; further: nearly all actives have a fitted effect of over 65% in size
# Method in brief: as §2
# [8] = qHTS of pediatric cancer cell lines to identify multiple opportunities for drug repurposing: Primary screen for MG 63 (6-TG R) cells (AID 1347105); conditions: MG 63 (6-TG R) viability, CellTiter-Glo, 48 h; series mostly up to 46 µM; further: nearly all actives have a fitted effect of over 50% in size
# Method in brief: as §1
# [9] = qHTS of pediatric cancer cell lines to identify multiple opportunities for drug repurposing: Primary screen for control Hh wild type fibroblast cells (AID 1347106); conditions: Hh wild-type fibroblast viability, CellTiter-Glo luminescence, 48 h; series mostly up to 46 µM;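 further: a drop in luminescence marks cytotoxicity and a rise apparent proliferation; nearly all actives have a fitted effect of over 55% in size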
# Method in brief: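 Cells (500-1,000/well) in growth media were settled 5 h at 37 degrees C, then given compounds for 48 h. Viability was read as CellTiter-Glo luminescence. Primary runs used MIPE at 11 points (0.78 nM-46 µM) and NPC at 8 points (0.59 nM-46 µM); follow-ups used 11 points.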
# [10] = qHTS of pediatric cancer cell lines to identify multiple opportunities for drug repurposing: Primary screen for Rh30 cells (AID 1347107); conditions: Rh30 rhabdomyosarcoma viability, CellTiter-Glo luminescence, 48 h; series mostly up to 46 µM; further: nearly all actives have a fitted effect of over 75% in size
# Method in brief: as §2
# [11] = qHTS of pediatric cancer cell lines to identify multiple opportunities for drug repurposing: Primary screen for OHS-50 cells (AID 1347103); conditions: OHS-50 osteosarcoma viability, CellTiter-Glo luminescence, 48 h; series mostly up to 57.3 µM; further: nearly all actives have a fitted effect of over 40% in size
# Method in brief: as §2
# [12] = qHTS of pediatric cancer cell lines to identify multiple opportunities for drug repurposing: Primary screen for RD cells (AID 1347104); conditions: RD rhabdomyosarcoma viability, CellTiter-Glo luminescence, 48 h; series mostly up to 46 µM; further: nearly all actives have a fitted effect of over 55% in size
# Method in brief: as §1
# [13] = qHTS of pediatric cancer cell lines to identify multiple opportunities for drug repurposing: Primary screen for Rh41 cells (AID 1347108); conditions: Rh41 rhabdomyosarcoma viability, CellTiter-Glo luminescence, 48 h; series mostly up to 46 µM;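 further: luminescence drop marks cytotoxic hits; nearly all actives have a fitted effect of over 70% in size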
# Method in brief: as §1
# [14] = qHTS of pediatric cancer cell lines to identify multiple opportunities for drug repurposing: Confirmatory screen for NB1643 cells (AID 1347109); conditions: NB1643 neuroblastoma cell viability; series mostly up to 45.9 µM; further: nearly all actives have a fitted effect of over 45% in size
# Method in brief: as §2
# [15] = qHTS of pediatric cancer cell lines to identify multiple opportunities for drug repurposing: Confirmatory screen for A673 cells (AID 1347110); conditions: A673 Ewing sarcoma cell viability; series mostly up to 45.9 µM;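 further: potency means the concentration at half of the fitted maximal effect; cells exposed to compound for 48 h before the viability read; nearly all actives have a fitted effect of over 65% in size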
# Method in brief: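 Cells plated at 500-1,000/well were treated five hours later with multi-point dilutions up to 46 µM final. After two days, CellTiter-Glo was added and luminescence read.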
# [16] = qHTS of pediatric cancer cell lines to identify multiple opportunities for drug repurposing: Confirmatory screen for BT-12 cells (AID 1347112); conditions: BT-12 rhabdoid tumor cells, viability; series mostly up to 45.9 µM; further: nearly all actives have a fitted effect of over 55% in size
# Method in brief: as §2
# [17] = qHTS of pediatric cancer cell lines to identify multiple opportunities for drug repurposing: Confirmatory screen for LAN-5 cells (AID 1347113); conditions: LAN-5 neuroblastoma cell viability; series mostly up to 45.9 µM; further: nearly all actives have a fitted effect of over 65% in size
# Method in brief: as §2
# [18] = qHTS of pediatric cancer cell lines to identify multiple opportunities for drug repurposing: Confirmatory screen for DAOY cells (AID 1347114); conditions: DAOY medulloblastoma cells viability, cytotoxicity qHTS; series mostly up to 45.9 µM; further: nearly all actives have a fitted effect of over 65% in size
# Method in brief: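 Viability measured as metabolically active cells via CellTiter-Glo luminescence following 48 hours of compound exposure, 11-point dilutions in confirmatory testing. 500-1,000 cells/well plated 5 hours before dosing; controls were DMSO and 2.3 µM bortezomib.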
Compound,Potency [1],Potency [2],Potency [3],Potency [4],Potency [5],Potency [6],Potency [7],Potency [8],Potency [9],Potency [10],Potency [11],Potency [12],Potency [13],Potency [14],Potency [15],Potency [16],Potency [17],Potency [18]
CC(C)OC(=O)c1cc2c(OCC(O)CNC(C)(C)C)cccc2[nH]1 (stereo not given),inactive,inactive,inactive,inactive,inactive,inactive,inactive,inactive,inactive,inactive,–,–,–,–,–,–,–,–
OCc1cccnc1,inactive,inactive,inactive,inactive,inactive,inactive,inactive,–,inactive,–,inactive,inactive,inactive,–,–,–,–,–
C#CC(C)(CC)OC(=O)c1ccccc1C(=O)O (stereo not given),inactive,inactive,inactive,inactive,inactive,inactive,inactive,inactive,inactive,inactive,inactive,inactive,inactive,–,–,–,–,–
Nc1ncnc2nc[nH]c12,inactive,inactive,inactive,inactive,inactive,inactive,inactive,inactive,inactive,inactive,inactive,inactive,inactive,–,–,–,–,–
CCO[C@H](Cc1ccc(OCCc2ccc(OS(C)(=O)=O)cc2)cc1)C(=O)O,inactive,inactive,inactive,inactive,inactive,inactive,inactive,inactive,inactive,inactive,–,inactive,inactive,–,–,–,–,–
COc1ccc(OC(=O)N(CC(=O)O)Cc2ccc(OCCc3nc(-c4ccccc4)oc3C)cc2)cc1,inactive,inactive,inactive,inactive,inactive,inactive,inactive,inactive,inactive,inactive,–,inactive,inactive,–,–,–,–,–
COC(=O)c1ccc(NC(C)=O)cc1OC,inactive,inactive,inactive,inactive,inactive,inactive,inactive,inactive,inactive,inactive,–,inactive,–,–,–,–,–,–
CCN(CC)CC(=O)Nc1c(C)cccc1C(=O)OC,inactive,inactive,inactive,inactive,inactive,inactive,inactive,inactive,inactive,inactive,inactive,inactive,inactive,–,–,–,–,–
O=C(O)Cn1c(=O)n(Cc2ccc(Br)cc2F)c(=O)c2ccc(Cl)cc21,inactive,inactive,inactive,inactive,inactive,inactive,inactive,inactive,inactive,inactive,–,inactive,–,–,–,–,–,–
CCC(=O)Oc1ccc2c(c1)CC[C@@H]1[C@@H]2CC[C@@]2(C)[C@H]1C[C@@H](OC(=O)CC)[C@@H]2OC(=O)CC,inactive,inactive,inactive,inactive,inactive,inactive,inactive,inactive,–,inactive,–,inactive,inactive,–,–,–,–,–
COc1ccccc1N1CCN(CC(O)COc2cc(OC)c(OC)c(OC)c2)CC1 (stereo not given),inactive,inactive,inactive,inactive,inactive,inactive,inactive,inactive,–,inactive,inactive,inactive,–,–,–,–,–,–
CC(=O)O[C@H]1CC[C@@]2(C)C(=CC[C@@H]3[C@@H]2CC[C@]2(C)C(C(C)=O)=CC[C@@H]32)C1,inactive,inactive,inactive,inactive,inactive,inactive,–,–,inactive,inactive,inactive,inactive,inactive,–,–,–,–,–
Cc1cc(O)c2c(O)c3c(O)cccc3cc2c1,inactive,inactive,inactive,inactive,inactive,inactive,inactive,inactive,inactive,inactive,inactive,inactive,inactive,–,–,–,–,–
CCOC(=O)N1CCC(Nc2ccc(Cl)cc2N)CC1,6.68 µM (active),inactive,19.4 µM (active),8.41 µM (active),2.66 µM (active),4.9 µM (active),–,inactive,inactive,–,–,inactive,–,–,–,–,–,–
C1=CC2C3C=CC(C3)C2C1 (stereo not given),inactive,inactive,inactive,inactive,inactive,inactive,inactive,inactive,inactive,inactive,inactive,inactive,inactive,–,–,–,–,–
CCCCC(CC)COC(=O)c1ccccc1C(=O)O (stereo not given),inactive,inactive,inactive,inactive,inactive,inactive,inactive,inactive,inactive,inactive,inactive,–,inactive,–,–,–,–,–
CC(=O)OCC(=O)[C@@]1(O)CCC2C3CCC4=CC(=O)CC[C@]4(C)C3[C@@H](O)C[C@@]21C (stereo not given in full),inactive,inactive,inactive,inactive,inactive,inactive,inactive,inactive,inactive,inactive,–,inactive,inactive,inactive,16.5 µM (active),inactive,inactive,inactive
O=C1CC(c2ccc(Cl)cc2)CC(=O)N1,inactive,inactive,inactive,inactive,inactive,inactive,inactive,inactive,inactive,inactive,–,inactive,inactive,–,–,–,–,–
CCOc1c(N2CCOCC2)cnn(C)c1=O,inactive,inactive,inactive,inactive,inactive,inactive,inactive,inactive,inactive,inactive,–,inactive,inactive,–,–,–,–,–
CC(C)C(=O)Nc1cccc(C2CN3CCSC3=N2)c1 (stereo not given),inactive,inactive,inactive,inactive,inactive,inactive,inactive,inactive,inactive,inactive,inactive,inactive,inactive,–,–,–,–,–
CCN(CC)C(=O)C1CN2CCc3cc(OC)c(OC)cc3C2CC1OC(C)=O (stereo not given),inactive,inactive,inactive,inactive,inactive,inactive,inactive,inactive,inactive,inactive,inactive,–,inactive,–,–,–,–,–
C[C@@H]1CCC[C@H](C)N1CCCC(O)(c1ccccc1)c1ccccn1 (stereo not given in full),inactive,inactive,inactive,inactive,inactive,inactive,–,inactive,inactive,–,inactive,inactive,inactive,–,–,–,–,–
Cc1onc(-c2ccccc2)c1C(=O)Cl,inactive,inactive,inactive,inactive,inactive,inactive,–,inactive,inactive,inactive,inactive,inactive,inactive,–,–,–,–,–
